# Reference: PubChem BioAssay
# Calls of active or inactive are those of the source. Unless noted, how the calls were made is not given here.
# Legend:
# [1] = tested on: Wnt5a (protein binding on small-molecule microarray); test: Wnt5a binders on small-molecule microarray, primary screen, biophysical, 635/667 nm fluorescence (AID 1142); settings: 635 nm fluorescence, higher = more signal;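 further: fluorescence read at 667 nm with signal to noise per printed feature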
# [2] = cell viability in Huh7 cells, primary screen, cytotoxicity control for HCV replication inhibitor project, CellTiter-Glo luminescence, basal, 48 h (AID 1143); settings: Huh7 HCV replicon, higher = more signal, called active from +8 up or from −8 down;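 further: Huh7 hepatoma cells carrying a hepatitis C replication reporter with no stimulus; test concentration not given here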
# [3] = P. aeruginosa biofilm formation inhibitors, primary screen, PAO1 strain, BacTiter-Glo luminescence, LB-PBS (AID 1144); settings: 12 h, higher = more signal
# [4] = CREB reporter modulators without forskolin, primary screen, cell-based, PC12, CRE-LacZ reporter, unstimulated (AID 1145); settings: no forskolin, luminescence, 4.5 h, higher = more signal, called active from +8 up or from −8 down
# [5] = CREB reporter modulators under forskolin, primary screen, cell-based, PC12, CRE-LacZ reporter, forskolin-stimulated (AID 1146); settings: luminescence, 4.5 h, higher = more signal, called active from +8 up or from −8 down;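 further: PC12 cells with 6xCRE LacZ reporter stimulated by forskolin 10 µM; beta-galactosidase reporter signal reflecting CREB driven transcription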
# [6] = target: Streptavidin (Streptomyces avidinii) (UniProt P22629); test: streptavidin binders on small-molecule microarray, primary screen, artefact control for SMM compound annotation, biophysical, 635/667 nm fluorescence (AID 1147); settings: streptavidin binding, higher = more signal;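 further: signal reflects streptavidin binding to arrayed compounds as a control protein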
# [7] = small-molecule binders of probe aInhba, primary screen, biochemical, small-molecule microarray, 635/667 nm fluorescence (AID 1148); settings: higher = more signal;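 further: score merges 667nm spot fluorescence with signal-to-noise for antibody binding to printed compounds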
# Torsin-1A (Homo sapiens) [8] = target: Torsin-1A (Homo sapiens) (UniProt O14656); test: torsin A binders from cell lysate, primary screen, small-molecule microarray, wild-type, 635/667 nm (AID 1149); settings: COS7 hTOR1A-WT lysate, 635 nm fluorescence, higher = more signal
# Torsin-1A (Homo sapiens) [9] = target: Torsin-1A (Homo sapiens) (UniProt O14656); test: small-molecule binders of mutant TOR1A in lysate, primary screen, cell lysate, small-molecule microarray, COS7 lysate, 635/667 nm fluorescence (AID 1150); settings: COS7 hTOR1A mutant lysate, 635 nm fluorescence, higher = more signal;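 further: score pools 667 nm emission and signal to noise measuring lysate protein binding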
# [10] = tested on: Sonic hedgehog protein (Shh); test: small-molecule binders of Shh protein, primary screen, biochemical, small-molecule microarray, 635/667 nm fluorescence (AID 1151); settings: small-molecule microarray binding, 635 nm fluorescence; higher = more signal;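 further: Shh protein binding to compounds spotted on small-molecule microarray slides; score combines spot fluorescence intensity with signal-to-noise across triplicate slides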
# [11] = E. coli DRC41 culture turbidity changes, primary screen, E. coli filamentation inducer project, strain DRC41, OD650, 48 h (AID 1152);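 further: E. coli MC1000 strain DRC41 lacking acrAB efflux pump and sulA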; settings: E. coli DRC41 (acrAB sulA), higher = more signal, called active from +8 up or from −8 down
# [12] = small-molecule binders of probe aLefty1, primary screen, biochemical, small-molecule microarray, 635/667 nm fluorescence (AID 1153); settings: higher = more signal;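 further: score merges spot fluorescence with signal-to-noise ratio from the scanned slide images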
# [13] = PSAC antagonists in infected red cells, primary screen, cell-based, P. falciparum Indochina, OD700, 1 h (AID 1154); settings: P. falciparum Indochina infected RBC osmotic lysis, higher = more signal, called active from +8 up or from −8 down
# [14] = PSAC antagonists in infected red cells, primary screen, cell-based, P. falciparum Indochina, OD700, 2 h (AID 1155);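 further: lysis reports solute entry through the parasite surface anion channel PSAC; channel blockers reduce lysis of infected cells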; settings: P. falciparum Indochina infected erythrocytes, osmotic lysis OD700; higher = more signal, called active from +8 up or from −8 down
# [15] = osmotic lysis modulators in infected erythrocytes, primary screen, PSAC antagonist project, cell-based, P. falciparum Indochina, OD700, 3 h (AID 1156); settings: higher = more signal, called active from +8 up or from −8 down
# [16] = PSAC antagonists in infected red cells, primary screen, cell-based, P. falciparum Indochina, OD700, 18 h (AID 1157); settings: P. falciparum Indochina infected erythrocytes, osmotic lysis OD700, 18 h; higher = more signal, called active from +8 up or from −8 down
# [17] = modulators of S6 phosphorylation in cells, primary screen, cell-based, A549, cytoblot, luminescence, serum-stimulated (AID 1158); settings: A549 phospho-S6 cytoblot, 5 h, higher = more signal;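 further: serum-stimulated A549 lung adenocarcinoma cells; signal is phosphorylated S6 detected by cytoblot immunostaining with HRP secondary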
# [18] = target: NADPH oxidase 2 (Homo sapiens) (UniProt P04839); test: NOX2-dependent H2O2 signal modulators, primary screen, NOX inhibitor project, cell-based, HEK293-NOX2, PMA-stimulated, Amplex Red fluorescence (AID 1159); settings: 45 min, higher = more signal, called active from +8 up or from −8 down; further: test concentration not given here
# [19] = target: NADPH oxidase 4 (Homo sapiens) (UniProt Q9NPH5); test: NOX4-dependent H2O2 signal modulators, primary screen, NOX inhibitor project, cell-based, HEK293-NOX4, tetracycline-induced, Amplex Red fluorescence (AID 1160); settings: 45 min, higher = more signal, called active from +8 up or from −8 down
# [20] = target: NADPH oxidase 5 (Homo sapiens) (UniProt Q96PH1); test: NOX5-dependent H2O2 signal modulators, primary screen, NOX inhibitor project, cell-based, HEK293-NOX5, Amplex Red fluorescence (AID 1161); settings: HEK293-NOX5, ionomycin, 45 min, higher = more signal
# NADPH oxidase 5 (Homo sapiens), sequence (Q96PH1 whole entry, looked up): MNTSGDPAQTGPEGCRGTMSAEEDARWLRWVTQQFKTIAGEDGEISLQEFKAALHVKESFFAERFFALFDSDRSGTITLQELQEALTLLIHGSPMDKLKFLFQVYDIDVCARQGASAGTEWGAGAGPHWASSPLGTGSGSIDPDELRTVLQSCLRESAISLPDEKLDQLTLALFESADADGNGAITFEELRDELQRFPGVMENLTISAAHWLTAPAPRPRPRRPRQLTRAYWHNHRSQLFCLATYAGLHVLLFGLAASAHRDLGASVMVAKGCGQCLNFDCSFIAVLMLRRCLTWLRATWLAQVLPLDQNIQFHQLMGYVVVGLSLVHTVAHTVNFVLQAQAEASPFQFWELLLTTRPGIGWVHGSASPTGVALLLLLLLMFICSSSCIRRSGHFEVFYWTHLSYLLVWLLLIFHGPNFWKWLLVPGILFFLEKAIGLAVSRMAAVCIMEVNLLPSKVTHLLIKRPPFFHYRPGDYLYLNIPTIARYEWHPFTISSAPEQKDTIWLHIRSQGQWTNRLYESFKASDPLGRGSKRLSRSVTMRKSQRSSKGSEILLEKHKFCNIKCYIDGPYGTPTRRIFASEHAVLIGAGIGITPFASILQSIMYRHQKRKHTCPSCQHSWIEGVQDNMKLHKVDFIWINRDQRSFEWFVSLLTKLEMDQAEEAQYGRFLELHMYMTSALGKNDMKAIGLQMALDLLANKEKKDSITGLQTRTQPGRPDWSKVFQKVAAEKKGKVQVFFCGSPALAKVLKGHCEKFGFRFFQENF
# Streptavidin (Streptomyces avidinii), sequence (P22629 whole entry, looked up): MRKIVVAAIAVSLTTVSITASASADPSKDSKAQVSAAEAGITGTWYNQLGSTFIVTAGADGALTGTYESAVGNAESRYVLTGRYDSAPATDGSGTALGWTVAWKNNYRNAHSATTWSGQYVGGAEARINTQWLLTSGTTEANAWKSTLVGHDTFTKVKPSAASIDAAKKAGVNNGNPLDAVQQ
# NADPH oxidase 2 (Homo sapiens), sequence (P04839 whole entry, looked up): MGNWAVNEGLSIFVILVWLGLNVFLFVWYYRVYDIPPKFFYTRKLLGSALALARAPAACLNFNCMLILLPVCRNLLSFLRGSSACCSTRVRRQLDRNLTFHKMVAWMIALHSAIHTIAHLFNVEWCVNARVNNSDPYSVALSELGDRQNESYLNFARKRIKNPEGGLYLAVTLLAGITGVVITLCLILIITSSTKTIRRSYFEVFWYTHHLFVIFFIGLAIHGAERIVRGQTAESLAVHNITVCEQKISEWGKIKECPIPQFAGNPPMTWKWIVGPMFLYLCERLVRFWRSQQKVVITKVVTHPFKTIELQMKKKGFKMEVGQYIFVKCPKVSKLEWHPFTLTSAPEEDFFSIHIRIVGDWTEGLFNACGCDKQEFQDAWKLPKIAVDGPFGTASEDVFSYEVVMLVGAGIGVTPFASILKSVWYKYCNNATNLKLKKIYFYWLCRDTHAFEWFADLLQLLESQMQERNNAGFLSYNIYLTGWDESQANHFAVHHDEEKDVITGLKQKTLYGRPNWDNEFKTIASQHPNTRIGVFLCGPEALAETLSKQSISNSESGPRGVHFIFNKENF
# Torsin-1A (Homo sapiens), sequence (O14656 whole entry, looked up): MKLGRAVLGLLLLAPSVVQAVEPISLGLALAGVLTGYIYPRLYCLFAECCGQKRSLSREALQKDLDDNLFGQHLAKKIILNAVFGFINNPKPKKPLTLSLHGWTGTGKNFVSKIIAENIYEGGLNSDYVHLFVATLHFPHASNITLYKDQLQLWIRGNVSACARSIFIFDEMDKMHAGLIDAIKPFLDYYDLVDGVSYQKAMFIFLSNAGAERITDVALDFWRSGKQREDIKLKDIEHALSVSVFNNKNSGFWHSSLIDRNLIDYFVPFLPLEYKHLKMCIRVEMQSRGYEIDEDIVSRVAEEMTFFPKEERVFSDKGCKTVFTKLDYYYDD
# NADPH oxidase 4 (Homo sapiens), sequence (Q9NPH5 whole entry, looked up): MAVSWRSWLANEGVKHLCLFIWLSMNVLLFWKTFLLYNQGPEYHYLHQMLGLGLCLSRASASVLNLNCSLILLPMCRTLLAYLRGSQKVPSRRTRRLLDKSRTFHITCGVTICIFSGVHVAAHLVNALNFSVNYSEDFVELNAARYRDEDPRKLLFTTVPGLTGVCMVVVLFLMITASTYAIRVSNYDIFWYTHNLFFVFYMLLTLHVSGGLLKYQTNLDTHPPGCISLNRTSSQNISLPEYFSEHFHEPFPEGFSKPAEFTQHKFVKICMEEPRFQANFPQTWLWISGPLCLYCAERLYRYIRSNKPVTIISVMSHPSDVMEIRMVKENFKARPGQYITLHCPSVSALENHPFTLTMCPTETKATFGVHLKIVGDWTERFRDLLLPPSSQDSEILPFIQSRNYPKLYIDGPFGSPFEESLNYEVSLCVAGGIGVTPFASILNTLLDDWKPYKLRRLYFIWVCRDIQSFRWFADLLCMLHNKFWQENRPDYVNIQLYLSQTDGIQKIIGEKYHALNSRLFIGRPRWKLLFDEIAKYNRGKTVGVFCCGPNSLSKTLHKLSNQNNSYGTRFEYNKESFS
SMILES,composite z-score [1],z-score [2],z-score [3],z-score [4],z-score [5],composite z-score [6],composite z-score [7],composite z-score (Torsin-1A (Homo sapiens) [8]),composite z-score (Torsin-1A (Homo sapiens) [9]),composite z-score [10],z-score [11],composite z-score [12],z-score [13],z-score [14],z-score [15],z-score [16],z-score [17],z-score [18],z-score [19],z-score [20]
CCOC(=O)C1=CCN(S(=O)(=O)c2ccc(C)cc2)C1c1ccccc1 (stereo not given),0.0881,-3.3 (inactive),0.498 (inactive),-0.284 (inactive),-1.12 (inactive),0.388,0.141,0.355,0.302,0.598,-1.44 (inactive),0.121,3.1 (inactive),0.8 (inactive),-0.451 (inactive),0.806 (inactive),-0.489,0.532 (inactive),-1.38 (inactive),-0.86
CN(C)CCCCCCNC(=O)[C@@H]1C[C@@H]2C(=O)N[C@@H](CCCCN)C(=O)N2[C@@H]1c1ccc(O)cc1,1.95,-1.9 (inactive),-1.3 (inactive),-1.08 (inactive),-0.643 (inactive),2.97,1.93,3.46,3.21,1.88,0.724 (inactive),3.1,0.983 (inactive),-0.111 (inactive),2.87 (inactive),-1.88 (inactive),1.32,-0.0284 (inactive),0.901 (inactive),1.13
CC(C)(C)OC(=O)CC[C@]12N=C(c3ccc(OCCCO)cc3)O[C@H]1c1ccccc1N(Cc1ccccc1)C2=O,0.154,-3.76 (inactive),1.18 (inactive),0.951 (inactive),-0.746 (inactive),-0.12,0.225,0.553,1.63,1.12,0.617 (inactive),0.848,27 (active),28.2 (active),4.42 (inactive),2.09 (inactive),0.34,3.89 (inactive),0.102 (inactive),-1.71
C=CC[C@H](OC(=O)Nc1ccc(SC)cc1)c1ccc(OCCO)cc1,-0.348,-2.69 (inactive),-0.982 (inactive),8.61 (active),0.938 (inactive),-0.707,-0.112,0.25,0.154,1.68,-0.393 (inactive),-0.0987,31 (active),17.3 (active),3.54 (inactive),1.58 (inactive),-0.161,-1.96 (inactive),-0.438 (inactive),-1.34
Cc1ccc(F)cc1S(=O)(=O)N[C@@H]1CCN(Cc2cccc3[nH]ccc23)C1,0.148,-2.35 (inactive),-0.0885 (inactive),1.13 (inactive),-0.714 (inactive),-0.0164,0.143,0.495,0.913,0.969,-1.41 (inactive),-0.007,1.27 (inactive),0.137 (inactive),0.0401 (inactive),0.451 (inactive),-0.453,0.116 (inactive),-0.746 (inactive),-0.541
CCOC(=O)C[C@H]1[C@H](OC(=O)c2ccccc2-c2ccccc2)[C@@H](NC(=O)c2ccccc2)c2cc(OCCCO)ccc2N1C(=O)c1ccccc1,0.309,-0.208 (inactive),0.867 (inactive),2.38 (inactive),0.908 (inactive),0.19,-0.157,0.0802,0.261,0.259,-1.13 (inactive),-0.0547,1.61 (inactive),0.0478 (inactive),1.11 (inactive),0.256 (inactive),-0.133,0.418 (inactive),0.884 (inactive),0.838
COc1cccc(/C=C(\C#N)C(=O)Nc2c(C)n(C)n(-c3ccccc3)c2=O)c1,0.152,-2.45 (inactive),-1.47 (inactive),-0.788 (inactive),-0.821 (inactive),0.841,-0.206,0.217,0.285,0.241,1.42 (inactive),-0.168,2.13 (inactive),-0.901 (inactive),0.381 (inactive),-0.924 (inactive),1.06,-0.355 (inactive),0.139 (inactive),0.595
COc1cc(NN2C(C(O)c3ccccc3)C=CC3C(=O)N(C)C(=O)C32)cc(OC)c1OC (stereo not given),0.107,-2.51 (inactive),-0.426 (inactive),0.0603 (inactive),-0.126 (inactive),0.194,0.0184,-0.0091,0.576,0.36,-1.05 (inactive),0.0455,0.758 (inactive),0.34 (inactive),1.21 (inactive),-0.447 (inactive),1.44,-3.07 (inactive),-5.77 (inactive),-6.19
NC(=O)[C@H]1[C@@H]2C(=O)O[C@@H](c3ccccc3)[C@@H](c3ccccc3)N2[C@@H](c2ccc(O)cc2)[C@]12C(=O)Nc1ccc(C#CC3=CCCCC3)cc12,-0.0856,-3.73 (inactive),0.363 (inactive),0.478 (inactive),0.731 (inactive),0.185,-0.128,0.509,0.721,1.19,-1.35 (inactive),0.145,3.07 (inactive),1.45 (inactive),0.28 (inactive),1.4 (inactive),-0.425,1.18 (inactive),0.425 (inactive),0.563
CC(=O)NCCCC[C@@H]1NC(=O)[C@H]2C[C@@H](C(=O)NCCCCCNC(=O)CS)[C@@H](c3cccc(OCCO)c3)N2C1=O,-0.0417,0.321 (inactive),-0.93 (inactive),-0.13 (inactive),0.908 (inactive),-0.155,-0.128,0.498,0.092,1.74,-0.486 (inactive),-0.0573,1.85 (inactive),0.461 (inactive),-0.369 (inactive),0.227 (inactive),0.0439,1.87 (inactive),0.825 (inactive),0.697
COCCOC(=O)N1C(=O)[C@@]2(c3cc(C#CCCO)ccc31)[C@H](C(=O)N1CCCCCCC1)[C@H]1C(=O)O[C@H](c3ccccc3)[C@H](c3ccccc3)N1[C@@H]2c1ccccc1OCCO,0.985,-2.07 (inactive),0.893 (inactive),0.0655 (inactive),-0.823 (inactive),2.6,1.3,1.22,1.62,1.68,-0.82 (inactive),2.52,0.56 (inactive),0.654 (inactive),0.0531 (inactive),0.336 (inactive),-0.319,1.96 (inactive),0.843 (inactive),1.73
CCOC(=O)C1=CC[C@@H](c2ccccc2)N(S(=O)(=O)c2ccc(C)cc2)[C@H]1C=Cc1ccccc1,-0.109,-2.35 (inactive),0.17 (inactive),-0.0696 (inactive),0.521 (inactive),0.261,0.0713,0.0331,-0.0749,-0.723,-1.11 (inactive),0.436,1.92 (inactive),1.12 (inactive),-0.684 (inactive),0.779 (inactive),-0.577,0.549 (inactive),-0.395 (inactive),0.884
O=C1OCCC=C[C@H]2OC34C=CCN(c5ccc(Cl)cc5)C(=O)[C@H]3N(CCCCCCO)C(=O)[C@@H]4C12 (stereo not given in full),-0.365,-0.352 (inactive),0.358 (inactive),0.0645 (inactive),-1.34 (inactive),-0.985,0.0333,0.132,-0.175,-0.341,1.96 (inactive),-0.0292,0.769 (inactive),0.138 (inactive),1.13 (inactive),0.255 (inactive),0.551,1.47 (inactive),0.036 (inactive),2.61
C=C/C=C/[C@@H]1C(=C)CN([C@@H](Cc2ccccc2)C(=O)OC)[C@H]1[C@@H](O)Cc1ccccc1,-0.0425,-0.342 (inactive),-0.428 (inactive),3.38 (inactive),2.05 (inactive),0.185,-0.0418,0.218,0.795,0.949,0.834 (inactive),-0.0601,0.743 (inactive),0.362 (inactive),-0.41 (inactive),0.109 (inactive),0.294,0.0619 (inactive),-0.199 (inactive),0.568
COCCOC(=O)N1C(=O)[C@@]2(c3cc(C#CCNC(N)=O)ccc31)[C@H](c1ccc(OCCO)cc1)N1[C@H](c3ccccc3)[C@H](c3ccccc3)OC(=O)[C@H]1[C@@H]2C(N)=O,0.428,0.0121 (inactive),0.529 (inactive),0.228 (inactive),-0.304 (inactive),0.947,-0.0131,0.304,0.406,1.44,0.336 (inactive),-0.346,4.37 (inactive),1.02 (inactive),-0.383 (inactive),0.0173 (inactive),-0.412,1.84 (inactive),1.34 (inactive),0.646
COCCOC(=O)N1C(=O)[C@@]2(c3ccccc31)[C@H](c1ccc(OCCO)cc1)N1[C@H](c3ccccc3)[C@H](c3ccccc3)OC(=O)[C@H]1[C@@H]2C(=O)N1CCCCCCC1,2.44,-2.59 (inactive),-0.302 (inactive),-0.329 (inactive),3.39 (inactive),4.09,2.11,3.76,3.68,2.29,-0.906 (inactive),2.77,22.8 (active),7.62 (inactive),0.586 (inactive),1.64 (inactive),-0.0785,0.918 (inactive),0.901 (inactive),1.33
C=C(COC)/C(=C/C[C@@H](OC(C)=O)c1ccc(CO)o1)c1cc(C(=O)OC)ccc1OC,-0.0561,0.0759 (inactive),-0.921 (inactive),-0.0602 (inactive),1.12 (inactive),-0.367,-0.0933,-0.5,0.666,1.64,0.265 (inactive),0.051,1.56 (inactive),0.362 (inactive),0.389 (inactive),0.0621 (inactive),0.187,0.184 (inactive),-0.207 (inactive),0.13
